Test results: PubChem BioAssay (EPA / NIEHS)
Where “and” joins values, the source holds several entries; their conditions need not be identical. Identical values can stand only once. Some structures have more than one record in an assay (separate samples or runs), and their calls can disagree. Calls of active or inactive are those of the source. The calls were made as follows: active = hit-call score of the fitted dose curve at least 0.9, where 1 is the maximum; inactive = score below 0.9.

Tests used:
Conditions in all cases: mRNA level, 48 h; actives raise or lower the signal
[1] = read-out: Apolipoprotein A-V (APOA5) gene, APOA5 (gene 116519); experiment: LTEA_HepaRG_APOA5: Life Technologies and Expression Analysis (LTEA) Assay for Apolipoprotein A-V (APOA5) gene using HepaRG (AID 2283474)
Summary of the method: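 Readout is APOA5 transcript level by qRT-PCR on Fluidigm dynamic arrays, normalized to three housekeeping genes. HepaRG cultures received chemicals for 48 h at up to 100 uM (half-log steps, 0.5% DMSO), with gain or loss scored relative to DMSO.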

[2] = read-out: Apoptosis regulator Bcl-2 (Homo sapiens) (UniProt P10415); experiment: LTEA_HepaRG_BCL2: Life Technologies and Expression Analysis (LTEA) Assay for Bcl-2 gene using HepaRG (AID 2283475)
Summary of the method: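 Differentiated HepaRG cells in serum-free induction medium were exposed for 48 h to eight half-log concentrations up to 100 uM in 0.5% DMSO, in duplicate. BCL2 mRNA was quantified by TaqMan qRT-PCR normalised to ACTB, GAPDH and POLR2A, with bidirectional fitting versus DMSO.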

[3] = read-out: Bcl-2 (BID) gene, BID (gene 637); experiment: LTEA_HepaRG_BID: Life Technologies and Expression Analysis (LTEA) Assay for Bcl-2 (BID) gene using HepaRG (AID 2283476)
Summary of the method: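 Differentiated HepaRG cells in serum-free induction medium were exposed in duplicate for 48 h to eight half-log concentrations up to 100 uM in 0.5% DMSO. BID mRNA was quantified by qRT-PCR, normalized to ACTB, GAPDH and POLR2A.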

[4] = read-out: Caspase-3 (Homo sapiens) (UniProt P42574); experiment: LTEA_HepaRG_CASP3: Life Technologies and Expression Analysis (LTEA) Assay for cysteine-aspartic acid protease (CASP3) using HepaRG (AID 2283477)
Summary of the method: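 Read-out is CASP3 mRNA level by TaqMan qRT-PCR in human HepaRG cells after 48 h chemical exposure. Eight half-log concentrations topping at 100 uM were tested in 0.5% DMSO; gain or loss was fitted relative to DMSO.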

[5] = read-out: Cytochrome P450 (CYP24A1), CYP24A1 (gene 1591); experiment: LTEA_HepaRG_CYP24A1: Life Technologies and Expression Analysis (LTEA) Assay for Cytochrome P450 (CYP24A1) using HepaRG (AID 2283478)
Summary of the method: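 HepaRG, 48 h chemical exposure, 8-pt half-log CRC from 100 uM, 0.5% DMSO vehicle, duplicates. Endpoint: CYP24A1 mRNA by Fluidigm TaqMan qRT-PCR, normalized ACTB/GAPDH/POLR2A; gain/loss fit vs DMSO.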

[6] = read-out: Cytochrome P450 (CYP1A2), CYP1A2 (gene 1544); experiment: LTEA_HepaRG_CYP1A2: Life Technologies and Expression Analysis (LTEA) Assay for Cytochrome P450 (CYP1A2) using HepaRG (AID 2283479)
Summary of the method: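 CYP1A2 transcript induction or loss, quantified by Fluidigm qRT-PCR against three housekeeping genes, was fitted bidirectionally against 0.5% DMSO controls. Human HepaRG cells received eight half-log concentrations from 100 uM over 48 h.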

[7] = read-out: cysteine-aspartic acid protease (CASP8), CASP8 (gene 841); experiment: LTEA_HepaRG_CASP8: Life Technologies and Expression Analysis (LTEA) Assay for cysteine-aspartic acid protease (CASP8) using HepaRG (AID 2283480)
Summary of the method: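 Differentiated HepaRG cells in serum-free induction medium, 48 h exposure, eight-point half-log series from 100 uM in 0.5% DMSO, duplicates. CASP8 mRNA by qRT-PCR, normalized to ACTB, GAPDH, POLR2A; bidirectional fit versus DMSO.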

[8] = read-out: Cytochrome P450 (CYP2B6), CYP2B6 (gene 1555); experiment: LTEA_HepaRG_CYP2B6: Life Technologies and Expression Analysis (LTEA) Assay for Cytochrome P450 (CYP2B6) using HepaRG (AID 2283481)
Summary of the method: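 HepaRG cells plated 48 h, switched to serum-free induction medium, then dosed 48 h (8 points, half-log from 100 uM, 0.5% DMSO). RNA isolated; CYP2B6 expression measured by qRT-PCR; gain or loss fitted relative to DMSO.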

[9] = read-out: Cytochrome P450 2C19 (Homo sapiens) (UniProt P33261); experiment: LTEA_HepaRG_CYP2C19: Life Technologies and Expression Analysis (LTEA) Assay for CYP2C19 using HepaRG (AID 2283482)
Summary of the method: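 Transcript levels of CYP2C19 were quantified by qRT-PCR after HepaRG cells were treated for 48 hours with test chemicals up to 100 uM (eight half-log concentrations, 0.5% DMSO vehicle). Gain or loss of signal was fitted relative to DMSO.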

[10] = read-out: CYP2C8 (gene 1558); experiment: LTEA_HepaRG_CYP2C8: Life Technologies and Expression Analysis (LTEA) Assay for CYP2C8 using HepaRG (AID 2283483)
Summary of the method: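 Differentiated HepaRG cells in serum-free induction medium exposed 48 h in duplicate to 8 half-log concentrations from 100 uM in 0.5% DMSO. CYP2C8 mRNA by qRT-PCR normalized to ACTB, GAPDH, POLR2A; bidirectional fit versus DMSO.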

Measured: AC50

Caspase-3 (Homo sapiens), sequence (P42574 whole entry, looked up): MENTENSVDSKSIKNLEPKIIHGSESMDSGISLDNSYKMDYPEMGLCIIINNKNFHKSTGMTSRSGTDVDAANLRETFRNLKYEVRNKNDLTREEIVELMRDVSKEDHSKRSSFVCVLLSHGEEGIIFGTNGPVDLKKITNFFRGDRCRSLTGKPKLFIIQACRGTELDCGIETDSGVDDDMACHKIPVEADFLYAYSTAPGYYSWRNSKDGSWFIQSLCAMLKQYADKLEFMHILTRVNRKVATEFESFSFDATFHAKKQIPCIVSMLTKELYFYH
Cytochrome P450 2C19 (Homo sapiens), sequence (P33261 whole entry, looked up): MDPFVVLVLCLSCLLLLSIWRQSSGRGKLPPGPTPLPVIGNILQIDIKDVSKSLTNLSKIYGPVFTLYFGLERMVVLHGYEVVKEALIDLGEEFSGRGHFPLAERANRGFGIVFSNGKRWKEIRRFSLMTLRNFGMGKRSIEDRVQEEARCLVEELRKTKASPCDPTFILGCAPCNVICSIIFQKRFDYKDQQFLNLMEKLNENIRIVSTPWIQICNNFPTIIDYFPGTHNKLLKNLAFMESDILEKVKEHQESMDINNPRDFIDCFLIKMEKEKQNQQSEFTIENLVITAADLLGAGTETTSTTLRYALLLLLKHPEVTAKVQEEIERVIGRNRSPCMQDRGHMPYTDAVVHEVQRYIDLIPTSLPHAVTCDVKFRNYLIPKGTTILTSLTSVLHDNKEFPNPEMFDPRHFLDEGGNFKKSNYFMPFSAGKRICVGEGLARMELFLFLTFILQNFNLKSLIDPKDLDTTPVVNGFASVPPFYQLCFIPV
Apoptosis regulator Bcl-2 (Homo sapiens), sequence (P10415 whole entry, looked up): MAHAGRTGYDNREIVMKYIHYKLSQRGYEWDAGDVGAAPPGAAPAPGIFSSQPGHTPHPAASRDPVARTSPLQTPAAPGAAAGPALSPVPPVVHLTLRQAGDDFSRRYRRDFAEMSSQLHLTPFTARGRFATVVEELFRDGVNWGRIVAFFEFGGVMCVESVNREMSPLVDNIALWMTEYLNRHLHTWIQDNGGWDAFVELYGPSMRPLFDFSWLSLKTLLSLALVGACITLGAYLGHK

CCCCCOC(=O)COc1cc(N2C(=O)C3=C(CCCC3)C2=O)c(F)cc1Cl
active: [5] 0.00316 µM | [8] 25.9 µM
inactive: all other assays above

CC(=O)[C@H]1CC[C@H]2[C@@H]3CCC4=CC(=O)CC[C@]4(C)[C@H]3CC[C@]12C
active: [1] 34 µM | [2] 23 µM | [6] 25.4 µM | [7] 82.2 µM | [8] 32.6 µM | [9] 39.6 µM | [10] 37.2 µM
inactive: [3] | [4] | [5]

Oc1ccc(C(c2ccc(O)cc2)C(Cl)(Cl)Cl)cc1
inactive: [2] | [5] | [6]
active: [1] 79.7 µM | [3] 84.8 µM | [4] 86.2 µM | [7] 88.4 µM | [8] 81.1 µM | [9] 78.4 µM | [10] 93.2 µM

CCCOC(=O)c1ccc(C(=O)OCCC)nc1
active: [6] 50 µM
inactive: all other assays above

CCCCOC(=O)C(C)Oc1ccc(Oc2ccc(C(F)(F)F)cn2)cc1 (stereo unspecified)
inactive: all assays above

N#CSCSc1nc2ccccc2s1
active: [5] 12.4 µM
inactive: all other assays above

CCCN(CCC)c1c([N+](=O)[O-])cc(C(F)(F)F)c(N)c1[N+](=O)[O-]
active: [1] 50 µM | [8] 3.15 µM | [9] 5.41 µM
inactive: all other assays above

c1ccc2[nH]c(-c3cscn3)nc2c1
active: [6] 23.6 µM | [8] 16.5 µM | [9] 28.6 µM
inactive: all other assays above

S=C(S)NCCNC(=S)S.[Mn+2].[S-]C([S-])=NCCN=C([S-])[S-].[Zn+2]
inactive: [3] | [4] | [5]
active: [1] 1.22 µM and 1.49 µM and 1.99 µM | [2] 163 nM and 351 nM and 509 nM | [4] 501 nM and 990 nM | [6] 502 nM and 444 nM and 615 nM | [7] 1.18 µM and 2.18 µM and 1.55 µM | [8] 1.05 µM and 1.1 µM and 1.15 µM | [9] 1.4 µM and 1.55 µM | [10] 1.13 µM and 1.15 µM and 1.5 µM

CCN(Cc1c(F)cccc1Cl)c1c([N+](=O)[O-])cc(C(F)(F)F)cc1[N+](=O)[O-]
active: [1] 26.7 µM | [6] 13.3 µM | [8] 12.7 µM | [9] 12.9 µM
inactive: all other assays above

CCNc1nc(N)nc(Cl)n1
active: [8] 6.87 µM | [9] 6.65 µM
inactive: all other assays above

CCOC(=O)COc1cc(-n2ncc(C(F)(F)F)c(C)c2=O)c(F)cc1Cl
active: [8] 50 µM
inactive: all other assays above

O=C(O)C1(C(=O)Nc2ccc(Cl)cc2Cl)CC1
active: [1] 74.9 µM | [4] 28.4 µM | [8] 66.9 µM | [9] 76.5 µM | [10] 82.6 µM
inactive: all other assays above
